According to PMC7862700, “An all-to-all approach to the identification of sequence-specific readers for epigenetic DNA modifications on cytosine”:

Assays:
Assay in all cases: DAPPL (digital affinity profiling via proximity ligation, sequencing); 10 mM Tris-HCl pH 7.5, 50 mM NaCl, 1 mM DTT, 4% glycerol, room temperature, 30 min; GST-TFs on glutathione beads, 16-mer random dsDNA library, 0.1% formaldehyde crosslink after washing; high values mean tight binding
ETV5 = ETV5 (Homo sapiens, UniProt P41161 1-510); details: protein: recombinant; tags: N-terminal GST; dsDNA, one strand shown
Sequence of ETV5 (P41161 whole entry, the tested form may be a part): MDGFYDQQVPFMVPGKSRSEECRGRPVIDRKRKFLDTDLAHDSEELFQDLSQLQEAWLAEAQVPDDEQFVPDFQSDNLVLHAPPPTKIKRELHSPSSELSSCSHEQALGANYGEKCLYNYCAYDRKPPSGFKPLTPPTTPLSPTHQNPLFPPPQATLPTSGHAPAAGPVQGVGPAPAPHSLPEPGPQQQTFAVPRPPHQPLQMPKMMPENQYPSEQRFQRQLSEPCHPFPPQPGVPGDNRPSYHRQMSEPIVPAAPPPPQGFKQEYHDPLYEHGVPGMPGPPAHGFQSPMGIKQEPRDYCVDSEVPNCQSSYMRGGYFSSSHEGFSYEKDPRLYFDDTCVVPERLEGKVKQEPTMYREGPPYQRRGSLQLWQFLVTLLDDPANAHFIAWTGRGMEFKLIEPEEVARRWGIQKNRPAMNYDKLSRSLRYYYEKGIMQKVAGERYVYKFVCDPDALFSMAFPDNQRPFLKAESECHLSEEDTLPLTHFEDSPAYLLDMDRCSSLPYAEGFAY
Method in brief: (§1)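 Binding signal is each hexamer's read frequency for a factor divided by its frequency in the tag-only sample. The factors were GST-fused human transcription factors from yeast, captured on glutathione beads, DNA-barcoded and pooled with that sample. Pools were incubated with 200 nmole of a random double-stranded 16-mer DNA library in Tris/NaCl/DTT/glycerol buffer at room temperature for 30 min, then washed, crosslinked with 0.1% formaldehyde, proximity-ligated with BsaI/T4 ligase (1 h, 37 °C), PCR-amplified and sequenced on an Illumina NextSeq500.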

HSF1 = HSF1 (Homo sapiens, UniProt Q00613 1-529); details: protein: recombinant; tags: N-terminal GST; chain copies: 3; dsDNA, one strand shown
Sequence of HSF1 (Q00613 whole entry): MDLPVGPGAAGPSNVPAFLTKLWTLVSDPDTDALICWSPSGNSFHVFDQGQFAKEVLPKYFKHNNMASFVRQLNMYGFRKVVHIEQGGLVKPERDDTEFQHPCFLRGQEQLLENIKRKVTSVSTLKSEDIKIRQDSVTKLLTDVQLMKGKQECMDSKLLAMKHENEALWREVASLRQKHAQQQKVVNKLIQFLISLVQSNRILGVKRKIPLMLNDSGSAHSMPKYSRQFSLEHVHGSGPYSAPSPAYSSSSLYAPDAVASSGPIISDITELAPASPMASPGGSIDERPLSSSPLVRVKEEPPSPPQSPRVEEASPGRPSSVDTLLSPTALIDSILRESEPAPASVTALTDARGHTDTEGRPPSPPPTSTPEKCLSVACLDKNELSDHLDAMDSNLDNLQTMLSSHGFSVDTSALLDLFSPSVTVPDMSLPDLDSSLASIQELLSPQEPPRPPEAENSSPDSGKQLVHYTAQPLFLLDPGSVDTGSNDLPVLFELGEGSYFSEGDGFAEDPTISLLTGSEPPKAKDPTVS
Method in brief: as §1

SPIC = molecular target: T1, SPIC (Homo sapiens, UniProt Q8N5J4 1-248); details: protein: recombinant; tags: N-terminal GST; dsDNA, one strand shown
T1 sequence: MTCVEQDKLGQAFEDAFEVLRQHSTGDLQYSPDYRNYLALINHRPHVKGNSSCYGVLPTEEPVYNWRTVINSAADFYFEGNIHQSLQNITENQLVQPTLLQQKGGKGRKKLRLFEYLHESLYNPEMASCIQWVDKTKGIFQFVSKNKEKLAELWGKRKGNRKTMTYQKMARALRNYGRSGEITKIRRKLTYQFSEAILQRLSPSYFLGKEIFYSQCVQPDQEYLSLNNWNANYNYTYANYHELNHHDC
Method in brief: as §1

ELF4 = ELF4 (Homo sapiens, UniProt Q99607 1-663); details: protein: recombinant; tags: N-terminal GST; dsDNA, one strand shown
Sequence of ELF4 (Q99607 whole entry): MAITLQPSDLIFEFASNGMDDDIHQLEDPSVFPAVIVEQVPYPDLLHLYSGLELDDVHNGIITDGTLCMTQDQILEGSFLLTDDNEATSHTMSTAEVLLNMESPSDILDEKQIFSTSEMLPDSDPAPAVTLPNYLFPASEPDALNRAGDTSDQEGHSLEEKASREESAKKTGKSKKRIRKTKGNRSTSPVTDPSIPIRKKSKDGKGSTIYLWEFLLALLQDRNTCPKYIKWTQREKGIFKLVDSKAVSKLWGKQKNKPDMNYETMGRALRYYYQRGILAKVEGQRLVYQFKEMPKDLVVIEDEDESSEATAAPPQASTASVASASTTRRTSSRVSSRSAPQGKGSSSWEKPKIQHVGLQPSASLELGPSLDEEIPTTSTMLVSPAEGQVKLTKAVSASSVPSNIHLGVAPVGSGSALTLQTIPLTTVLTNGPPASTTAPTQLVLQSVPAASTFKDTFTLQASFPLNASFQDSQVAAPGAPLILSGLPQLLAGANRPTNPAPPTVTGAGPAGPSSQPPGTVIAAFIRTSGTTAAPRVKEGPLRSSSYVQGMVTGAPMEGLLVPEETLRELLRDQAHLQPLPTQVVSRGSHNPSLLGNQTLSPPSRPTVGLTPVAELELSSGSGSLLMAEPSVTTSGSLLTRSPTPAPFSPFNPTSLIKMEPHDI
Method in brief: as §1

ELK4 = molecular target: T2, ELK4 (Homo sapiens, UniProt P28324-2 1-405); details: protein: recombinant; tags: N-terminal GST; dsDNA, one strand shown
T2 sequence: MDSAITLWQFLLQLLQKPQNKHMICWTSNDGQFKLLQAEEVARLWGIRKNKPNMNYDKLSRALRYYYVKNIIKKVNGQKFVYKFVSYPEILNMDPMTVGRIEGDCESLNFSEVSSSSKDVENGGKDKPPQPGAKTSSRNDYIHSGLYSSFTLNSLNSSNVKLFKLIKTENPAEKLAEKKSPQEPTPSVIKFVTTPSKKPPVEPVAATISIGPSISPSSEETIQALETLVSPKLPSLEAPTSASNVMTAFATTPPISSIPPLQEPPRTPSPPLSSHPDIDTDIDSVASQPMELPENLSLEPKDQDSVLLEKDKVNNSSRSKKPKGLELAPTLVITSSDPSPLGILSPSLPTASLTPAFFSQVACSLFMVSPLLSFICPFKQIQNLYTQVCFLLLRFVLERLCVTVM
Method in brief: as §1

ETV2 = molecular target: T3, ETV2 (Homo sapiens, UniProt O00321 1-342); details: protein: recombinant; tags: N-terminal GST; dsDNA, one strand shown
T3 sequence: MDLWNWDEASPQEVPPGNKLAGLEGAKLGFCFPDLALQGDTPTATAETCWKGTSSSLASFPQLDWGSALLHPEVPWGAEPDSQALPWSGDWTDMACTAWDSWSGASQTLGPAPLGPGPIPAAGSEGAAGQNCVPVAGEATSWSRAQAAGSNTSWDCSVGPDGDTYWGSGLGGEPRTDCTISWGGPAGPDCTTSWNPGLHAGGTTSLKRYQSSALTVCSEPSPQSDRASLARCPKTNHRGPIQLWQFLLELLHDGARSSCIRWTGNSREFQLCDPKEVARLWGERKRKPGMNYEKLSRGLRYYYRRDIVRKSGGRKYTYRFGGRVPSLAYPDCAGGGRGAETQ
Method in brief: as §1

CRX = CRX (Homo sapiens, UniProt O43186 1-299); details: protein: recombinant; tags: N-terminal GST; dsDNA, one strand shown
Sequence of CRX (O43186 whole entry): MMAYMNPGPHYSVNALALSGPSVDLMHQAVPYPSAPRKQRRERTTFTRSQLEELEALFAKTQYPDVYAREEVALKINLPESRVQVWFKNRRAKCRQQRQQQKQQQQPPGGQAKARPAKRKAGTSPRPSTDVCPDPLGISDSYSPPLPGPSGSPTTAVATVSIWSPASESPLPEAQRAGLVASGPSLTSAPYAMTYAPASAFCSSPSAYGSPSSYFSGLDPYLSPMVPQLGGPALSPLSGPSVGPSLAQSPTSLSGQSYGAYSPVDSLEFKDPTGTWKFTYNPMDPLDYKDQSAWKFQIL
Method in brief: as §1

ETV1 = ETV1 (Homo sapiens, UniProt P50549 1-477); details: protein: recombinant; tags: N-terminal GST; dsDNA, one strand shown
Sequence of ETV1 (P50549 whole entry): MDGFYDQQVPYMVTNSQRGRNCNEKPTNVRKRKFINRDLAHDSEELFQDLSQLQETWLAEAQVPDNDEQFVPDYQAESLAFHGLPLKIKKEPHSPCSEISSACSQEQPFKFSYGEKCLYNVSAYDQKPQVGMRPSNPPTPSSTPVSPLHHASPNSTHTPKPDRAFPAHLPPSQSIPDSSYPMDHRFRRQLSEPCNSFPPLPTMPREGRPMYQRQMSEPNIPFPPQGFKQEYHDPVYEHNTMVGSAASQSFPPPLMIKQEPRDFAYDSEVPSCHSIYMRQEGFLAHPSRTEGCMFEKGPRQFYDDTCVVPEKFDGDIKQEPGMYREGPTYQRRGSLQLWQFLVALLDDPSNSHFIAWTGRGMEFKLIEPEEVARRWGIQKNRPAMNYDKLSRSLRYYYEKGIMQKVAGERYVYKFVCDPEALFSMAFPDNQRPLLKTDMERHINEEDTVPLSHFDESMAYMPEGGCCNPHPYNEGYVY
Method in brief: as §1

ERF = molecular target: T4, ERF (Homo sapiens, UniProt P50548 1-548); details: protein: recombinant; tags: N-terminal GST; dsDNA, one strand shown
T4 sequence: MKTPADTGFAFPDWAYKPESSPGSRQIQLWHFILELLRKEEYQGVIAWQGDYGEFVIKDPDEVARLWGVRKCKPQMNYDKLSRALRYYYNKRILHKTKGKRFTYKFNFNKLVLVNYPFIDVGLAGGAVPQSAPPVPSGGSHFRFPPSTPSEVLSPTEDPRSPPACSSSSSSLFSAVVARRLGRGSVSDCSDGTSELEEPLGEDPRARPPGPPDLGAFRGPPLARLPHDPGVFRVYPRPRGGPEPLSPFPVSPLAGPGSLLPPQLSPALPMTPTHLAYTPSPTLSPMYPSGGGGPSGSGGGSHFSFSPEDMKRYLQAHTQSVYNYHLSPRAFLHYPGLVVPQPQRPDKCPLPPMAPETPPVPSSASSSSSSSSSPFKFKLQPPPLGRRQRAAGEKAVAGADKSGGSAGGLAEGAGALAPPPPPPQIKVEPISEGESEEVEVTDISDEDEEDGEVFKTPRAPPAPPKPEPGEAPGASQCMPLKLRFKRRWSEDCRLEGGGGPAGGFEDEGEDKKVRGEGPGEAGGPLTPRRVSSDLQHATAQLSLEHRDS
Method in brief: as §1

ETV3L = molecular target: T5, ETV3L (Homo sapiens, UniProt Q6ZN32 1-361); details: protein: recombinant; tags: N-terminal GST; dsDNA, one strand shown
T5 sequence: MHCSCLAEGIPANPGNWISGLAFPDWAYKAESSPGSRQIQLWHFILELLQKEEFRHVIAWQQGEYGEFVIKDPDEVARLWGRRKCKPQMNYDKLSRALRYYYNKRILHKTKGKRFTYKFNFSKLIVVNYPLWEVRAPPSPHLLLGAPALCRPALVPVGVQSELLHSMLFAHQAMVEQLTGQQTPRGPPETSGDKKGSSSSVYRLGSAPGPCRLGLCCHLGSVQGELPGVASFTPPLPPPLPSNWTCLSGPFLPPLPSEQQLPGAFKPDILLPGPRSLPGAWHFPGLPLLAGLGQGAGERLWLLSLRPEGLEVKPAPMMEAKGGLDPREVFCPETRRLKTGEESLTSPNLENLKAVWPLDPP
Method in brief: as §1

ETS2 = molecular target: T6, ETS2 (Homo sapiens, UniProt P15036 1-469); details: protein: recombinant; tags: N-terminal GST; dsDNA, one strand shown
T6 sequence: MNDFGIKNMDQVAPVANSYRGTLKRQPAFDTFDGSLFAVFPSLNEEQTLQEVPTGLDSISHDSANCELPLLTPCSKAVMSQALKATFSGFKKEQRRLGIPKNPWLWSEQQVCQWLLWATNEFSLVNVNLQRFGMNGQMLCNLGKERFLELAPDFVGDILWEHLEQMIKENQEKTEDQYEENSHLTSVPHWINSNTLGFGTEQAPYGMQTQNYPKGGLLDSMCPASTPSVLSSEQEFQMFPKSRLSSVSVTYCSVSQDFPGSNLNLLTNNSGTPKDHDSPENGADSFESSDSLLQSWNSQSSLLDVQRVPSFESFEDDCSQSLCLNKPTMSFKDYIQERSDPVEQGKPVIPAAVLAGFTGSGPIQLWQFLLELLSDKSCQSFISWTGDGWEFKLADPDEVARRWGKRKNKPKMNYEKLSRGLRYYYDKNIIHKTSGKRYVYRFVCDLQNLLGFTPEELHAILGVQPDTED
Method in brief: as §1

SPDEF = molecular target: T7, SPDEF (Homo sapiens, UniProt O95238 1-335); details: protein: recombinant; tags: N-terminal GST; dsDNA, one strand shown
T7 sequence: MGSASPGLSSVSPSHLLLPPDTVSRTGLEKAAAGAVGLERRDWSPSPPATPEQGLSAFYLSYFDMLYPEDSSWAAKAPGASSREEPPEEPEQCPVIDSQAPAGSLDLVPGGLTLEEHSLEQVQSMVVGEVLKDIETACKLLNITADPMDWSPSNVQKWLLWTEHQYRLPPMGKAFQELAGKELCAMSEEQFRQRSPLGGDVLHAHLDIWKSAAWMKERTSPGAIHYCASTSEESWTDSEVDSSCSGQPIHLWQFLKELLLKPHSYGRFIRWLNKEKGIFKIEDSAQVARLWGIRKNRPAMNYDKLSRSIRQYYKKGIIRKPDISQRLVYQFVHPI
Method in brief: as §1

ETV7 = molecular target: T8, ETV7 (Homo sapiens, UniProt Q9Y603 1-341); details: protein: recombinant; tags: N-terminal GST; dsDNA, one strand shown
T8 sequence: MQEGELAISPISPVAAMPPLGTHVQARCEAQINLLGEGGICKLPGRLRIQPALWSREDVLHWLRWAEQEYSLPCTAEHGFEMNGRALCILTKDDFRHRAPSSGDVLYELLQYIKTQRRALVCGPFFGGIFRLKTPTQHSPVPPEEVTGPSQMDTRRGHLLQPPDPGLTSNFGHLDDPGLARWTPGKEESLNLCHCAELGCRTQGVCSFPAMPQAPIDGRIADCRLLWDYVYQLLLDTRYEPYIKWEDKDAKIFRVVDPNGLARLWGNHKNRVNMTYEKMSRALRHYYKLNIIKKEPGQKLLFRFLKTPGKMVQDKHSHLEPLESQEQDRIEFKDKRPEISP
Method in brief: as §1

ELF5 = molecular target: T9, ELF5 (Homo sapiens, UniProt Q9UKW6-2 1-255); details: protein: recombinant; tags: N-terminal GST; dsDNA, one strand shown
T9 sequence: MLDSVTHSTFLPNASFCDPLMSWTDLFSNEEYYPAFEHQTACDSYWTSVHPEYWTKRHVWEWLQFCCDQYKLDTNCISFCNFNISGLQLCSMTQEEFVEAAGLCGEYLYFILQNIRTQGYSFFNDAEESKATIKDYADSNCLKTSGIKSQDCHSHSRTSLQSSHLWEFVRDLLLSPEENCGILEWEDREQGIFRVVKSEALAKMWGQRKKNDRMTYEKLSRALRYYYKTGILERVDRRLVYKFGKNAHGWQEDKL
Method in brief: as §1

ETV3 = molecular target: T10, ETV3 (Homo sapiens, UniProt P41162-2 1-143); details: protein: recombinant; tags: N-terminal GST; dsDNA, one strand shown
T10 sequence: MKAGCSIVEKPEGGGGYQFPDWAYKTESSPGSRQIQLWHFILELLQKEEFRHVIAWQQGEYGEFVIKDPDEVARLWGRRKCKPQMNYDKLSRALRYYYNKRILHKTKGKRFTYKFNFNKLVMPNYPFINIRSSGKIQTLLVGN
Method in brief: as §1

ETV6 = ETV6 (Homo sapiens, UniProt P41212 1-452); details: protein: recombinant; tags: N-terminal GST; dsDNA, one strand shown
Sequence of ETV6 (P41212 whole entry): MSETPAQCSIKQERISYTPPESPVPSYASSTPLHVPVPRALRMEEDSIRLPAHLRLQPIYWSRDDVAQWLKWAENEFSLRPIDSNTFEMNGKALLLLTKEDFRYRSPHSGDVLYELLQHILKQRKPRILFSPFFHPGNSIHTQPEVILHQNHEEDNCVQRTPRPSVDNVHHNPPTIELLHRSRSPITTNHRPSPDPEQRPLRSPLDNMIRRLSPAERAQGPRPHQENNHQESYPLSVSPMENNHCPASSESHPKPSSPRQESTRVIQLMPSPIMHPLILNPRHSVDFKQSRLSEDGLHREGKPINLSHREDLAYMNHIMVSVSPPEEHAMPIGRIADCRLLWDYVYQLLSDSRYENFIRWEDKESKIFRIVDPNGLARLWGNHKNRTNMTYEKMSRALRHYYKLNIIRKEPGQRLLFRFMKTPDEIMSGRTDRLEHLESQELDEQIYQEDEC
Method in brief: as §1

FEV = molecular target: T11, FEV (Homo sapiens, UniProt Q99581 1-238); details: protein: recombinant; tags: N-terminal GST; dsDNA, one strand shown
T11 sequence: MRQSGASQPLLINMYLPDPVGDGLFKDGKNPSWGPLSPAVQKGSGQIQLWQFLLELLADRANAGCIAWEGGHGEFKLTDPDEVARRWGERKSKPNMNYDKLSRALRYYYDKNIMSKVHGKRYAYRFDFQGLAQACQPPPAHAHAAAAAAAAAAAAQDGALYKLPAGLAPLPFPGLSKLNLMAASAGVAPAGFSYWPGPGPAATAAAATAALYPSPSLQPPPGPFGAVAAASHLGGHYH
Method in brief: as §1

| Sequence | binding signal (ETV5) | binding signal (HSF1) | binding signal (SPIC) | binding signal (ELF4) | binding signal (ELK4) | binding signal (ETV2) | binding signal (CRX) | binding signal (ETV1) | binding signal (ERF) | binding signal (ETV3L) | binding signal (ETS2) | binding signal (SPDEF) | binding signal (ETV7) | binding signal (ELF5) | binding signal (ETV3) | binding signal (ETV6) | binding signal (FEV) |
| --- | --- | --- | --- | --- | --- | --- | --- | --- | --- | --- | --- | --- | --- | --- | --- | --- | --- |
| TTAGCG | 1 fold enrichment (6-mer frequency, TF over GST control) | 1.49 fold enrichment (6-mer frequency, TF over GST control) | 1.03 fold enrichment (6-mer frequency, TF over GST control) | 1.14 fold enrichment (6-mer frequency, TF over GST control) | 1.05 fold enrichment (6-mer frequency, TF over GST control) | 1.14 fold enrichment (6-mer frequency, TF over GST control) | 2.24 fold enrichment (6-mer frequency, TF over GST control) | 1.07 fold enrichment (6-mer frequency, TF over GST control) | 1.05 fold enrichment (6-mer frequency, TF over GST control) | 1.06 fold enrichment (6-mer frequency, TF over GST control) | 1.06 fold enrichment (6-mer frequency, TF over GST control) | 1.04 fold enrichment (6-mer frequency, TF over GST control) | 1.11 fold enrichment (6-mer frequency, TF over GST control) | 1.02 fold enrichment (6-mer frequency, TF over GST control) | 1.03 fold enrichment (6-mer frequency, TF over GST control) | 1.04 fold enrichment (6-mer frequency, TF over GST control) |  |
| TGTAGC | 1.24 fold enrichment (6-mer frequency, TF over GST control) | 1.02 fold enrichment (6-mer frequency, TF over GST control) | 1.11 fold enrichment (6-mer frequency, TF over GST control) | 1.26 fold enrichment (6-mer frequency, TF over GST control) | 1.31 fold enrichment (6-mer frequency, TF over GST control) | 1.24 fold enrichment (6-mer frequency, TF over GST control) |  | 1.22 fold enrichment (6-mer frequency, TF over GST control) | 1.32 fold enrichment (6-mer frequency, TF over GST control) | 1.13 fold enrichment (6-mer frequency, TF over GST control) | 1.12 fold enrichment (6-mer frequency, TF over GST control) | 1.2 fold enrichment (6-mer frequency, TF over GST control) | 1.12 fold enrichment (6-mer frequency, TF over GST control) | 1.14 fold enrichment (6-mer frequency, TF over GST control) | 1.22 fold enrichment (6-mer frequency, TF over GST control) | 1.12 fold enrichment (6-mer frequency, TF over GST control) | 1.17 fold enrichment (6-mer frequency, TF over GST control) |
